# In PubChem BioAssay (NCATS):
# Results filed as inconclusive are left out. Unmarked numbers belong to inactive results. The source made the active and inactive calls. Calls follow the shape of the dose curve; as a rule, active = well fitted inhibition curve with a large enough effect in the signal ratio, with a control signal flat (not every such curve was filed as active); inconclusive = small, poorly fitted or top-dose-only effect, or effect the other way, or a change in a side signal; inactive = flat fitted curve, though single readings scatter; the % refers to the signal ratio.
# Biological target: Peroxisome proliferator-activated receptor gamma (Homo sapiens) (UniProt P37231)
# Assay: qHTS assay for small molecule antagonists of peroxisome proliferator-activated receptor gamma signaling (AID 588537); as to activity, negative = inhibition: % of control where 0% means no effect
# Conditions: HEK293 PPARg-UAS-bla, beta-lactamase ratio, antagonist mode; series mostly up to 76.8 µM; activity, negative = inhibition: at the top concentration
# Source text: NIH Chemical Genomics Center [NCGC]
# U.S. Environmental Protection Agency [EPA]
# National Institutes of Environmental Health Sciences [NIEHS]
# National Toxicology Program [NTP]
# The Peroxisome proliferator-activated receptors (PPARs) are lipid-activated transcription factors of the nuclear receptor superfamily with three distinct subtypes namely PPAR alpha, PPAR delta (also called PPAR beta) and PPAR gamma. All these subtypes heterodimerizes with Retinoid X receptor (RXR) and these heterodimers regulate transcription of various genes. PPAR-gamma (glitazone receptor) ligands have been used in the treatment of type 2 diabetes and dyslipidaemia. It is involved in the regulation of glucose and lipid metabolism. PPAR-gamma activates certain genes like Paraoxonase 1 which is responsible for hydrolyzing organophosphates. PPAR-gamma ligands may also be therapeutically important in the treatment of coronary artery disease, obesity and cancer and atherosclerosis.
# NCGC Assay Protocol Summary
# Using a beta-lactamase reporter-gene under control of Peroxisome Proliferator-Activated-gamma (PPAR-gamma) response element, a cell-based assay [GeneBLAzer PPAR-gamma-UAS-bla assay developed by Invitrogen] was used to measure PPAR-gamma ligands signaling. GeneBLAzer PPAR-gamma-UAS-bla-HEK293 cells were used with assay medium containing 1% charcoal/dextran treated FBS. The assay was performed in clear bottom black Greiner 1536-well plates. Library compounds were measured for their ability to inhibit the reporter gene activity. Compounds were screened in a titration series in 1536-well format. The fluorescence intensity (405 nm excitation, 460/530 nm emission) was measured using an EnVision plate reader. Data was normalized relative to Rosiglitazone control (50 nM, 100%), and DMSO only wells (basal, 0%). Concentration-response titration points for each compound were fitted to the Hill equation yielding concentrations of half-maximal inhibition (IC50) and maximal response (efficacy) values.
# qHTS protocol for PPAR-gamma beta-lactamase assay in antagonist mode
# [Step] [Parameter] [Value] [Description]
# 1. Reagent; 5 uL; 3000 cells/well
# 2. Incubation; 37 C for 6-6.5 hrs
# 4. Controls (GW9662, PPAR-gamma antagonist); 23 nL,
# 5. Agonist (Stimulator); 1uL; Rosiglitazone at 50 nM (final) concentration
# 6. Incubation; 37 C for 16 hrs
# 7. Detection reagent; 1 uL of CCF4-dye
# 8. Incubation; RT for 2 hrs
# 9. Detection; Fluorescence; Envision plate reader
# Chain of Peroxisome proliferator-activated receptor gamma (Homo sapiens) (P37231 whole entry, looked up): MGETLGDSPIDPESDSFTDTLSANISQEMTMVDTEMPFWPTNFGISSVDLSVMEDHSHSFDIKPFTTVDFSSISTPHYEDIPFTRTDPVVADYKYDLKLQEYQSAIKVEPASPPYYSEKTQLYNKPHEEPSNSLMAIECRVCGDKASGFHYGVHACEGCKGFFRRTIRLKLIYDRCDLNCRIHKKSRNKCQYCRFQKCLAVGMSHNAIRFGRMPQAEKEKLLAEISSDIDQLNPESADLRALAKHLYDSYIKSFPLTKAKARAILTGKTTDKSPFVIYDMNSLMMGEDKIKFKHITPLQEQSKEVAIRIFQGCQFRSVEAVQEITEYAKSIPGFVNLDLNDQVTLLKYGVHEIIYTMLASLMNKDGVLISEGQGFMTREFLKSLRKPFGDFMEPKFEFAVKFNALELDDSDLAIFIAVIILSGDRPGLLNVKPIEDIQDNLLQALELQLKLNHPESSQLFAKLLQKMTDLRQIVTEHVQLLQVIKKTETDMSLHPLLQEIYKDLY
SMILES,"activity, negative = inhibition [%]",Potency
CCNc1nc(NC(C)(C)C)nc(SC)n1,2.91,
COP(=O)(NC(C)=O)SC (stereo not given),6.68,
O=[N+]([O-])c1ccc(Oc2ccc(Cl)cc2Cl)cc1,-14.2,
CC(=NC#N)N(C)Cc1ccc(Cl)nc1,6.47,
CCOP(=S)(OCC)SCC(=O)NC(C)C,3.11,
CC1(C)Cc2cccc(O)c2O1,0.344,
COC(=O)c1sccc1S(=O)(=O)NC(=O)Nc1nc(C)nc(OC)n1,9.98,
CCOP(=O)(OCC)SCCSCC,-7.76,
N#CCNC(=O)c1cnccc1C(F)(F)F,3.93,
CCCCCCCCCCCCN(C)C,11.9,
C/C(=N\NC(=O)Nc1cc(F)cc(F)c1)c1ncccc1C(=O)O,,inactive
O=c1[nH]c2ccccc2c(=O)o1,10.2,
CCSCCSP(=O)(OC)OC,3.15,
N#Cc1c[nH]cc1-c1cccc2c1OC(F)(F)O2,,31.6 µM (active)
O=C1C=C2C(=CCOC2O)O1 (stereo not given),,20 µM (active)
[CH3][Sn]([Cl])([Cl])[Cl],2.68,
CNC(=O)Oc1cccc(N=CN(C)C)c1,-11.7,
CCN(CC)C(=O)C(C)Oc1cccc2ccccc12 (stereo not given),-6.52,
CN(C)c1nc(=O)n(C2CCCCC2)c(=O)n1C,0.37,
O=Cc1cccc(Oc2ccccc2)c1,5.64,

SMILES,"activity, negative = inhibition [%]",Potency
Clc1ccc([C@@]2(Cn3cncn3)C[C@@H](Br)CO2)c(Cl)c1,-3.93,
CC1(C)CC/C(=C\c2ccc(Cl)cc2)C1(O)Cn1cncn1 (stereo not given),-8.27,
CCOP(=O)(OCC)SCSP(=S)(OCC)OCC,-16.4,
O=C(Nc1ccccc1)Nc1ccnc(Cl)c1,-2.87,
Clc1ccc(C2(Cn3cncn3)CC(Br)CO2)c(Cl)c1 (stereo not given),-0.476,
Cc1cc(C)nc(Nc2ccccc2)n1,-0.11,
CC(C)N1C(=O)N(c2ccccc2)CSC1=NC(C)(C)C,-7.27,
CCS(=O)(=O)c1cccnc1S(=O)(=O)NC(=O)Nc1nc(OC)cc(OC)n1,-20.2,
Nc1cccc(Cl)c1Cl,7.25,
C=C(C)CN(CC)c1c([N+](=O)[O-])cc(C(F)(F)F)cc1[N+](=O)[O-],-2.47,
CCOP(=S)(Oc1cnc(C(C)(C)C)nc1)OC(C)C (stereo not given),-10.5,
Cc1nc(N(C)C)nc(OC(=O)N(C)C)c1C,-4.45,
CC(C)C1(C)N=C(c2ncccc2C(=O)O)NC1=O (stereo not given),8.17,
Cc1c(COC(=O)C2C(/C=C(\Cl)C(F)(F)F)C2(C)C)cccc1-c1ccccc1 (stereo not given),10.6,
CCCCN(CC)c1c([N+](=O)[O-])cc(C(F)(F)F)cc1[N+](=O)[O-],5.99,
CCSC(C)CC1CC(=O)C(/C(CC)=N/OC/C=C/Cl)=C(O)C1 (stereo not given),-15.1,
C=CC(=O)NCO,,inactive
CCOP(=O)(OCC)Oc1cc(C)nc(C(C)C)n1,-18.2,
CON=C(C(=O)OC)c1ccccc1CO/N=C(\C)c1cccc(C(F)(F)F)c1,,35.5 µM (active)
O=C=Nc1ccc(Cl)cc1,-0.0555,
